Assay results reported in PubChem BioAssay (NCI).
Compounds without any hit were thinned out: in the full panel of roughly 83,000, 20% have a hit.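 Plates (96-well) were seeded with cells, treated with compound at one concentration, and incubated for 48 hours before percent growth was determined.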 Activity calls are given as the source filed them. How the source made its calls: active means growth percent below 10; inactive means the rest.

Each molecule was assayed on HL-60(TB) leukemia (assay: NCI-60 one-dose screen, 48 h (100 = growth as untreated, 0 = no growth, -100 = all killed)). Conditions: 10 µM unless noted.

Structure (SMILES)	growth
C=C(C)[C@@H]1CC[C@]2(CN)CC[C@]3(C)[C@H](CC[C@@H]4[C@@]5(C)CCC(=O)NC(C)(C)[C@@H]5CC[C@]43C)[C@@H]12	-50.5% (active)
CC(=O)Nc1ccc2c(c1)C(=O)c1cccc(C(=O)O)c1-2	97.2% (inactive)
C1=Cc2ccccc2N(c2nnc(-c3ccccc3)o2)c2ccccc21	86.8% (inactive)
COc1cc(C(=O)/C=C/c2c(C(F)(F)F)nc3ccccn23)cc(OC)c1OC	-9.98% (active)
CCN1CCN(c2ccc(Nc3ncc4ccc5ncn(C(C)C)c5c4n3)nc2)CC1	-36.3% (active)
CCCCc1nc(Cl)c(CO)n1Cc1ccc(-c2ccccc2-c2nn[nH]n2)cc1	110% (inactive)
Cc1cnc(Nc2ccc(N3CCN(C)CC3)cc2)nc1Nc1ccc(Cl)c(NS(=O)(=O)C(C)(C)C)c1	-13.4% (active)
CC1(C)CC[C@]2(c3nnc(-c4ccncc4)o3)CC[C@]3(C)C(=CC[C@@H]4[C@@]5(C)CCC(=O)C(C)(C)[C@@H]5CC[C@]43C)[C@@H]2C1	30.7% (inactive)
C[C@@H](C[C@H](CCO)c1cc(C(F)(F)F)cc(C(F)(F)F)c1)c1ccc2ccccc2c1	93.5% (inactive)
OC(c1cc2ccc(C(F)(F)F)cc2c2cc(C(F)(F)F)ccc12)C1CCCCN1 (stereo not given)	-72.8% (active)
COc1cc2c(cc1I)-c1c(cc(OC)c(OC)c1OC)CC[C@@H]2NC(C)=O	6.93% (active)
CSc1nc2c(c(=O)[nH]1)C1(C(=O)Nc3ccccc31)c1c(nc(SC)[nH]c1=O)N2	107% (inactive)
COc1ccc(-c2csc(NC(=O)c3cc(O)c(O)c(O)c3)n2)cc1	62.4% (inactive)
COc1cc(NC(=O)c2cc(OC)c3ccn(C)c3c2)cc2c1C[C@]1(C)CC[C@@H](O)C(C)(C)[C@H]1O2	31.5% (inactive)
O=C1C(=O)c2ccc(Br)cc2-c2cc(Br)ccc21	-14.5% (active)
COc1ccc(C(=O)/C=C/C23c4ccccc4C(c4ccccc42)C2C(=O)NC(=O)C23)cc1 (stereo not given)	92% (inactive)
C=C1C(=O)O[C@H]2[C@H]1CC/C(COC(=O)NCCc1c[nH]c3ccc(OC)cc13)=C\CC[C@@]1(C)O[C@@H]21	-42.8% (active)
CON1CCC[C@]2(C)[C@H]3CC[C@@H]4[C@H]5[C@@H](O)C(C)(C)CC[C@]5(CO)CC[C@@]4(C)[C@]3(C)CC[C@H]2C1(C)C	91.5% (inactive)
CCN(CCC#N)c1ccccc1	98.1% (inactive)
Cc1sc2nc(NCCc3cccs3)[nH]c(=O)c2c1C	102% (inactive)

Structure (SMILES)	growth
CCNCCNc1cc(-c2ccc(Cl)c(Cl)c2)c(C#N)c2nc3ccccc3n12	-62.3% (active)
C=CCO[C@H]1CO[C@H]2[C@@H]1OC[C@@H]2Oc1ccc(Nc2ccnc(Nc3ccc(O[C@H]4CO[C@H]5[C@@H]4OC[C@@H]5OCC=C)c(Cl)c3)n2)cc1Cl	-51.4% (active)
O=C1C=CC2(NN=C(c3ccccc3)N2c2cccc(Cl)c2)C(Cl)=C1 (stereo not given)	33% (inactive)
COc1cc(N2C(=O)c3nccnc3C2=O)cc(OC)c1OC	90.3% (inactive)
O=C(Nc1cc(-c2cccnc2)nc(NCCCN2CCOCC2)n1)c1cc(Br)cc(C(F)(F)F)c1	48.5% (inactive)
CC/C(=C\c1ccc(N(C)C)cc1)c1ccncc1	29.5% (inactive)
COc1cc(C2CC(=O)Nc3c2cc(Br)c2ccccc32)cc(Br)c1OC (stereo not given)	-2.09% (active)
C=C1C(=O)O[C@H]2[C@H]1CC/C(COC(=O)NCC(=O)Nc1ccc(OC)c(C(N)=O)c1O)=C\CC[C@@]1(C)O[C@@H]21	-7.13% (active)
NC1CCC(Nc2nc(NCc3ccc(-c4ccco4)nc3)c3ncn(C4CCCC4)c3n2)CC1 (stereo not given)	-33.3% (active)
COc1ccc(CN2CCCC(C(=O)c3ccc(C(F)(F)F)cc3)C2)c(O)c1 (stereo not given)	17% (inactive)
CNC(=O)OC1C(O[C@H]2C[C@H]3[C@@H]4CC=C5C[C@@H](O)CC[C@]5(C)[C@H]4CC[C@]3(C)[C@H]2[C@H](C)C(=O)CCC(C)C)OCC(O)C1OC1OCC(O)C(O)C1OC(=O)c1ccc(OC)cc1 (stereo not given in full)	-12.1% (active)
Oc1c(Br)cc(Br)c2ccc(Cn3cc(-c4ccc(C(F)(F)F)cc4)nn3)nc12	-5.83% (active)
C=C1C(=O)O[C@H]2[C@H]1CC/C(C=Nc1c(N)cc(C(F)(F)F)cc1Br)=C\CC[C@@]1(C)O[C@@H]21	-13.1% (active)
O=C(CCCN1CCOCC1)Nc1ccc(Cn2nnc3c2C(=O)c2nnn(Cc4ccc(NC(=O)CCCN5CCOCC5)cc4)c2C3=O)cc1	-7.47% (active)
C=CC(=O)Nc1cccc(-c2nc(SC)nc(NCc3ccccc3)c2C#N)c1	50% (inactive)
O=C(Nc1ccncc1)C(=O)c1cn(S(=O)(=O)c2cccc(Cl)c2)c2ccccc12	41.8% (inactive)
COc1ccc(N2C(=O)CC(c3cc(OC)c(OC)c(OC)c3)C3C2=NC(=O)N3C)cc1 (stereo not given)	107% (inactive)
COc1nc(OC)nc(-c2cc(-c3cc(OC)c(OC)c(OC)c3)no2)n1	95.2% (inactive)
O=C(Nc1ccc(NCCN2CCOCC2)nc1)c1ccc([N+](=O)[O-])cc1	127% (inactive)
Cc1ccc(N=Nc2c(N)nn(-c3ccccc3)c2N)cc1	17.5% (inactive)
